A selection: hits, their analogues and other compounds. The true share with any hit is near 3.7%.
FMDV inh – blocks foot and mouth disease virus; FMDV antiviral cell-based qHTS; Potency, µM (series often up to 57.9 µM), actives largely listed as inhibitors; actives 1.2% (n = 410,000); AID 1159524; calls by dose curve; tested in HEK293T cells; further: read-out not given here; nearly all actives have a fitted effect of over 45% in size
Sm TGR block – blocks Schistosoma mansoni thioredoxin glutathione reductase; Q962Y6; actives 3% (n = 360,000); purified TGR, DTNB reduction, TNB absorbance 405 nm; Potency, µM (titrated, usually from 114 µM), actives largely listed as inhibitors; further: nearly all actives have a fitted effect of over 60% in size
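TGR 20 nM + NADPH 100 uM (dispensed conc.), cpd preinc 15 min RT; start with NADPH (500 uM addition) then DTNB (15 mM addition). Kinetic TNB absorbance, 405 nm filter. Four-parameter Hill fit across titration.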
TbPYK inhibitor – T. brucei pyruvate kinase inhibition | Q57TT1 | TbPYK enzyme, Kinase-Glo Plus ATP luminescence, 45 min | Potency, µM (series often up to 76.8 µM), usual class: inhibitors | actives 0.12% (n = 410,000) | AID 624173; further: nearly all actives have a fitted effect of over 50% in size
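Activity of T. brucei pyruvate kinase was followed by Kinase-Glo Plus luminescence after the enzyme reacted 45 min at room temperature with 130 uM ADP (final) and substrate. Test compounds were added before ADP at multiple concentrations.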
RE007 growth inh – less growth of the S. pombe RE007 Vpr strain; S. pombe RE007 Vpr strain, BacTiter-Glo ATP luminescence, 24 h; Potency, µM (doses to about 92.2 µM), most hits filed as inhibitors; actives 0.21% (n = 360,000); AID 651644; active means well fitted falling curve with a large enough effect; inconclusive means small, poorly fitted or top-dose-only effect; inactive means no such curve, though single readings can be large or run the other way; further: nearly all actives have a fitted effect of over 50% in size
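Fission yeast strain RE007, carrying one chromosomally integrated HIV-1 vpr copy, was seeded at OD 0.01 in PMG+AL medium with 23 nL pinned compound. After 24 h at 30 °C and 99% humidity, viability was read by BacTiter-Glo luminescence.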
Large screens that a line does not name were inactive. Unless noted, the call rests on the fitted dose curve; in most records, active means well fitted curve in the direction sought with a large enough effect; inconclusive means small, poorly fitted or top-dose-only effect, or another doubt; inactive means no such curve, though single readings can be large; an effect the other way counts as inactive or inconclusive.

O=c1c2ccccc2nc(/C=C/c2cccc([N+](=O)[O-])c2)n1CCO	none
COc1ccc(S(=O)(=O)n2nc(C)c(S(=O)(=O)N3CCCCC3)c2C)cc1	none (no result: RE007 growth inh)
Cn1c(=O)c2c(nc(NCc3ccco3)n2C/C=C/c2ccccc2)n(C)c1=O	FMDV inh 14.1µM
Cc1cccc(C)c1NC(=O)CCSc1nc(-c2ccc3c(c2)OCO3)cc(C(F)(F)F)n1	none (no result: RE007 growth inh)
CCN1CCN(CC(=O)c2cc(Cl)ccc2Cl)CC1	Sm TGR block 17.8µM
Nc1cc2nc3ccccc3oc-2cc1=O	Sm TGR block 15.8µM, RE007 growth inh 63.1µM
O=C(COc1ccc(S(=O)(=O)N2CCCCC2)cc1)N1CCN(Cc2ccccc2)CC1	Sm TGR block 28.2µM
Cc1ccc(N2C(=O)CC(Sc3ccccc3C(=O)O)C2=O)c([N+](=O)[O-])c1 (configuration not stated)	RE007 growth inh inconclusive (no result: Sm TGR block)
CC(C)=CCC/C(C)=C/C=C/C(C)=C/C=C/C(C)=C/C=C/C=C(C)/C=C/C=C(C)/C=C/C=C(\C)CCC=C(C)C	none (no result: FMDV inh, Sm TGR block, RE007 growth inh)
CN1C/C(=C/c2ccsc2)C(=O)/C(=C/c2ccsc2)C1	FMDV inh 28.2µM, Sm TGR block inconclusive
CS(=O)(=O)N(CC(=O)NCc1ccccc1)Cc1ccc(Cl)cc1	none
CC1(C)OC(=O)C(=Cc2ccc(-c3ccc(S(N)(=O)=O)cc3)o2)C(=O)O1	FMDV inh inconclusive, TbPYK inhibitor 22.4µM
O=C(NCc1ccc2[nH]c3c(c2c1)CCCC3)c1ccc(S(=O)(=O)N2CCOCC2)cc1	none
COc1ccc(CC(=O)N2CCc3cc(OC)c(OC)cc3C2COc2ccc(F)cc2)cc1 (configuration not stated)	none (no result: RE007 growth inh)
CN(Cc1ccon1)C(=O)CC1C(=O)NCCN1Cc1ccc(Cl)c(F)c1 (configuration not stated)	Sm TGR block 35.5µM
Cn1cnc(C(=O)N2CCN(C(=O)OC(C)(C)C)CC2)c1C(=O)N1CCN(C(=O)OC(C)(C)C)CC1	Sm TGR block 22µM
CC(C)(C)OC(=O)N1CC=C2C(C#N)=C(N)C(C#N)(C#N)C(c3cccs3)C2C1 (configuration not stated)	FMDV inh 22.4µM, Sm TGR block inconclusive
Cn1cc(/C=N/n2cnc3sc4c(c3c2=O)CCCC4)c2ccccc21	none
Cc1nccn1CC(O)COc1ccc(Cl)cc1Cl (configuration not stated)	FMDV inh 0.45µM
CCc1cccc(NC(=O)CSc2ncc3c(n2)-c2ccccc2N(CC)S3(=O)=O)c1	FMDV inh inconclusive (no result: RE007 growth inh)
CC1=CC(=O)OC1Cc1ccc2ccccc2n1 (configuration not stated)	none (no result: Sm TGR block, TbPYK inhibitor, RE007 growth inh)
CC(C)CN1CCN(C(=O)CCc2nnc(Cc3c[nH]c4ccccc34)o2)[C@@H](C)C1=O	Sm TGR block 20µM
CC(NC(CCc1ccccc1)C(=O)O)C(=O)N1CCCC1C(=O)O (configuration not stated)	none (no result: FMDV inh, Sm TGR block, RE007 growth inh)
Cc1ccc(C2/C(=C(/O)c3ccc(Br)cc3)C(=O)C(=O)N2Cc2ccco2)o1 (configuration not stated)	Sm TGR block 7.94µM
Cc1ccc(NC(=O)CN(C)C(=O)c2cc(-c3ccco3)nc3ccccc23)cc1	Sm TGR block 6.31µM, TbPYK inhibitor inconclusive
O=C(Nc1ncc2c(n1)CC(c1ccco1)CC2=O)c1ccco1 (configuration not stated)	Sm TGR block 20µM
O=S(NCc1ccco1)C12CC3CC(CC(C3)C1)C2 (configuration not stated)	Sm TGR block 22µM (no result: FMDV inh)
Cc1oc2c(cc(NS(=O)(=O)c3ccc(C(C)C)cc3)c3ccccc32)c1C(=O)O	Sm TGR block inconclusive
CC(=O)c1ccc(N2CCN(C(=O)Nc3ccc(F)cc3)CC2)cc1	none (no result: FMDV inh, TbPYK inhibitor, RE007 growth inh)
COc1ccc(CN(C)Cc2c(O)ccc3cc(Br)ccc23)cc1OC	Sm TGR block 8.91µM
CN1CCN(C2=C(Cl)C(=O)C(c3cnc(N4CCCCC4)s3)=C(Cl)C2=O)CC1	FMDV inh inconclusive, TbPYK inhibitor 1µM, RE007 growth inh inconclusive
COC(=O)CN1C(=O)[C@H]2[C@@H](c3ccc(C)o3)N3C(=O)CN(Cc4ccc(-c5ccccc5)cc4)C(=O)[C@@]3(C)[C@H]2C1=O	Sm TGR block 10µM, TbPYK inhibitor inconclusive
CCN(CC)CCNC(=O)c1cnn(-c2nccc(-c3cc4ccccc4o3)n2)c1C	none (no result: Sm TGR block, TbPYK inhibitor, RE007 growth inh)
COc1ccc(NC(=O)c2cc3nc(-c4ccc(C)c(C)c4)cc(C(F)(F)F)n3n2)cc1	none (no result: RE007 growth inh)
Cc1nc(NC(=O)c2ccco2)sc1C(=O)O	TbPYK inhibitor 25.1µM, RE007 growth inh inconclusive
O=C(CCS(=O)(=O)c1ccc(Br)s1)NCc1ccccc1	Sm TGR block inconclusive
O=C(CSc1nnc(-c2ccc(O)cc2)n1Cc1ccco1)c1cccs1	Sm TGR block 25.1µM
COc1ccc(S(=O)(=O)c2c(Nc3ccccc3F)sc(C(=O)c3cccc(OC)c3)c2N)cc1	none (no result: RE007 growth inh)
CCN(CC(=O)Nc1cc(Cl)ccc1C)C(=O)C1CCN(c2ncnc3sc(C)c(C)c23)CC1	FMDV inh 18µM (no result: Sm TGR block)
O=[N+]([O-])c1ccc2c(c1)-c1ccccc1C2O (configuration not stated)	TbPYK inhibitor 15.8µM (no result: Sm TGR block)
CC(=O)OCC1=C(C(=O)O)N2C(=O)C(NC(=O)CC(C)c3ccccc3)C2SC1 (configuration not stated)	Sm TGR block 28.2µM
COc1ccc(N=Cc2sc(O)c3ccccc23)cc1	none
CCC(=O)c1cn(CC(=O)Nc2ccc(C)cc2)c2ccccc12	Sm TGR block 100µM
COc1ccc(-c2c[n+](CC(=O)OC3CC(C)CCC3C(C)C)c3n2CCC3)cc1 (configuration not stated)	FMDV inh 13µM
O=C(OCc1nnc(-c2ccccc2Br)o1)c1ccco1	none (no result: Sm TGR block)
NS(=O)(=O)c1ccc(Sc2ccccn2)c([N+](=O)[O-])c1	none
C#CCOCCOCCOCCNc1nc(N2CCN(C(=O)[C@H](CCC(=O)O)n3cc(C(N)CO)nn3)CC2)nc(N2CCN(C(=O)[C@H](Cc3ccc(O)cc3)n3cc(C(N)CC(C)C)nn3)CC2)n1 (some centres not stated)	Sm TGR block 10µM (no result: FMDV inh, TbPYK inhibitor, RE007 growth inh)
Cc1ccc(S(=O)(=O)N2CCN(c3ncnc4sccc34)CC2)cc1C	FMDV inh 11µM
CCC1(O)CC2CN(CCc3c([nH]c4ccccc34)[C@@](C(=O)OC)(c3cc4c(cc3OC)N(C=O)[C@H]3[C@](O)(C(=O)OC)[C@H](OC(C)=O)[C@]5(CC)C=CCN6CC[C@]43[C@@H]65)C2)C1 (some centres not stated)	none (no result: FMDV inh, Sm TGR block, RE007 growth inh)
O=C(Nc1ccc(N2CCN(c3ncccc3C(F)(F)F)CC2)nc1)c1cccs1	FMDV inh 13µM
O=C(O)c1ccccc1SC1CC(=O)N(c2ccc3c(c2)OCO3)C1=O (configuration not stated)	Sm TGR block 2.2µM, RE007 growth inh 22µM
CCn1c(O)c(N=NC(=O)CNC(=O)c2ccco2)c2ccccc21	none
CC(=O)CCS(=O)(=O)c1ccc(Oc2ccc(S(=O)(=O)CCC(C)=O)cc2)cc1	FMDV inh inconclusive, Sm TGR block 10µM
COc1ccccc1C(=O)Nc1ccc2c(c1)CC1(C(=O)N(C)C(=O)N(C)C1=O)C1CCCN21 (configuration not stated)	Sm TGR block 35µM

Screening data: PubChem BioAssay, National Center for Advancing Translational Sciences (NCATS)
